In all, about 3,200 compounds went through this assay and about 300 (9.4%) showed activity. Many of the other results were omitted from the sample, so actives are more common in it than they were.
Tested on: A673/TR/shEF
Assay: cell viability (LOESS-normalised, relative to median of negative controls) (log2 ratio); higher = more viable cells (less compound effect), active = hit call of the paper (over 3 MAD below the median)
Details: treatment time: 72 h
How it was run: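 Doxycycline, present or absent from 24 h before compounds, was used to induce EWS-FLI1 shRNA knockdown in A673/TR/shEF Ewing sarcoma cells at 1,500 per well in 384-well plates. Cells then received library compounds at two or more concentrations, or DMSO controls, for three days. Viability was measured by CellTiter-Glo luminescence on an Envision reader, and per-plate LOESS correction, division by the negative-control median and log2 transformation followed.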

[1] = 0.25 µM, library screen: screen1, EWS-FLI1 expression: high (no doxycycline)
[2] = 0.25 µM, library screen: screen1, EWS-FLI1 expression: low (doxycycline-induced shRNA knockdown)
[3] = 2.5 µM, library screen: screen1, EWS-FLI1 expression: high (no doxycycline)
[4] = 2.5 µM, library screen: screen1, EWS-FLI1 expression: low (doxycycline-induced shRNA knockdown)
[5] = 0.25 µM, library screen: screen2, EWS-FLI1 expression: high (no doxycycline)
[6] = 0.25 µM, library screen: screen2, EWS-FLI1 expression: low (doxycycline-induced shRNA knockdown)
[7] = 2.5 µM, library screen: screen2, EWS-FLI1 expression: high (no doxycycline)
[8] = 2.5 µM, library screen: screen2, EWS-FLI1 expression: low (doxycycline-induced shRNA knockdown)
[9] = 0.025 µM, library screen: screen1, EWS-FLI1 expression: high (no doxycycline)
[10] = 0.025 µM, library screen: screen1, EWS-FLI1 expression: low (doxycycline-induced shRNA knockdown)
[11] = 25 µM, library screen: screen1, EWS-FLI1 expression: high (no doxycycline)
[12] = 25 µM, library screen: screen1, EWS-FLI1 expression: low (doxycycline-induced shRNA knockdown)
[13] = 0.103 µM, library screen: screen3, EWS-FLI1 expression: high (no doxycycline)
[14] = 0.103 µM, library screen: screen3, EWS-FLI1 expression: low (doxycycline-induced shRNA knockdown)
[15] = 0.308 µM, library screen: screen3, EWS-FLI1 expression: high (no doxycycline)
[16] = 0.308 µM, library screen: screen3, EWS-FLI1 expression: low (doxycycline-induced shRNA knockdown)
[17] = 0.926 µM, library screen: screen3, EWS-FLI1 expression: high (no doxycycline)
[18] = 0.926 µM, library screen: screen3, EWS-FLI1 expression: low (doxycycline-induced shRNA knockdown)
[19] = 2.8 µM, library screen: screen3, EWS-FLI1 expression: high (no doxycycline)
[20] = 2.8 µM, library screen: screen3, EWS-FLI1 expression: low (doxycycline-induced shRNA knockdown)
[21] = 8.3 µM, library screen: screen3, EWS-FLI1 expression: high (no doxycycline)
[22] = 8.3 µM, library screen: screen3, EWS-FLI1 expression: low (doxycycline-induced shRNA knockdown)
[23] = 25 µM, library screen: screen3, EWS-FLI1 expression: high (no doxycycline)
[24] = 25 µM, library screen: screen3, EWS-FLI1 expression: low (doxycycline-induced shRNA knockdown)

Measured: cell viability (log2)

Cn1cnnc1SCC(=O)N1c2ccccc2CCc2ccccc21
inactive: [1] 0.0935 | [2] 0.0627 | [3] 0.0921 | [4] 0.0613

C[C@H](NC(=O)/C(C#N)=C/c1ccc(O)c(O)c1)c1ccccc1
inactive: [5] 0.133 | [6] 0.0775 | [7] 0.118 | [8] 0.0876

N#C/C(=C\c1ccc(O)c(O)c1)C(=O)NCc1ccccc1
inactive: [9] 0.245 | [10] 0.0652 | [1] 0.23 | [2] 0.104 | [5] 0.0885 | [6] 0.0797 | [7] 0.253 | [8] 0.0805 | [12] -0.0381
active: [3] -0.573 | [4] -0.157 | [11] -0.423

N#C/C(=C\c1ccc(O)c(O)c1)C(=O)NCCCc1ccccc1
inactive: [5] 0.175 | [6] 0.0501 | [7] 0.049 | [8] 0.115

N#C/C(=C\c1ccc(O)c(O)c1)C(=O)NCCc1ccccc1
inactive: [5] 0.142 | [6] 0.0983 | [7] 0.163 | [8] 0.0697

O=C(O)Cc1ccc(O)c(O)c1
inactive: [5] 0.133 | [6] -0.00472 | [7] 0.0419 | [8] 0.108

N#C/C(=C\c1ccc(O)c(O)c1)C(=O)Nc1ccccc1
inactive: [9] 0.188 | [10] -0.0571 | [1] 0.155 | [2] 0.0428 | [5] 0.0861 | [6] 0.0194 | [4] 0.0541 | [7] 0.105 | [8] 0.00853 | [12] 0.0298
active: [3] -0.16 | [11] -0.692

CC(C)c1cc(/C=C(\C#N)C(=O)NCCCc2ccccc2)cc(C(C)C)c1O
inactive: [9] 0.249 | [10] 0.00192 | [1] 0.255 | [2] -0.0227 | [4] 0.113 | [12] 0.147
active: [3] -0.147 | [11] -0.351

C[C@@H](NC(=O)/C(C#N)=C/c1ccc(O)c(O)c1)c1ccccc1
inactive: [5] 0.139 | [6] -0.0177 | [7] 0.152 | [8] 0.00798

O=C(O)c1cc([N+](=O)[O-])ccc1NCCCc1ccccc1
inactive: [1] 0.00351 | [2] 0.0513 | [5] 0.0917 | [6] 0.092 | [3] -0.0108 | [4] 0.0086 | [7] 0.0503 | [8] 0.0316

CC(=O)O[C@H]1CC[C@@]2(C)C(CC[C@]3(C)C2C(=O)C=C2C4[C@@H](C)[C@H](C)CC[C@]4(C(=O)O)CC[C@]23C)C1(C)C (some centres undefined)
inactive: [1] 0.0834 | [2] -0.0467 | [3] 0.137 | [4] -0.0143

Cc1nnc(SCC(=O)N2c3cc(C)c(C)cc3-c3c(ssc3=S)C2(C)C)s1
inactive: [1] 0.0437 | [2] 0.1 | [3] 0.106 | [4] 0.371

COc1cc(CN2CCN(Cc3ccccc3Br)CC2)cc(OC)c1OC
inactive: [1] 0.141 | [2] 0.0128 | [3] 0.124 | [4] -0.0338

COCCCN1C(=O)C(=Cc2sccc2C)SC1=S
inactive: [1] 0.112 | [2] 0.0557 | [3] 0.117 | [4] -0.0013

CC1=C(C(=O)Nc2ccccc2Cl)C(c2ccc(F)cc2)NC(=S)N1 (centres undefined)
inactive: [1] 0.0751 | [2] -0.00334 | [3] 0.0684 | [4] -0.0806

CC(=O)CCC(=O)O
inactive: [1] 0.109 | [2] -0.0377 | [3] 0.149 | [4] 0.116

Nc1ccccc1C(=O)CC(N)C(=O)O (centres undefined)
inactive: [1] 0.119 | [2] 0.0475 | [3] 0.0296 | [4] 0.178

Clc1ccc(COC(Cn2ccnc2)c2ccc(Cl)cc2Cl)c(Cl)c1 (centres undefined)
inactive: [13] 0.0363 | [14] 0.054 | [1] 0.11 | [2] -0.0145 | [15] 0.0264 | [16] 0.0988 | [17] 0.0504 | [18] 0.0737 | [3] 0.143 | [4] 0.0636 | [19] 0.00663 | [20] 0.0754 | [21] -0.0261 | [22] 0.0596 | [23] -0.0834 | [24] 0.0583

Clc1ccc(COC(Cn2ccnc2)c2ccc(Cl)cc2Cl)cc1 (centres undefined)
active: [23] -0.429
inactive: [13] -0.00584 | [14] 0.0214 | [1] 0.00613 | [2] -0.0476 | [15] 0.00202 | [16] -0.00564 | [17] 0.0175 | [18] 0.0368 | [3] 0.0561 | [4] 0.0348 | [19] -0.113 | [20] 0.0131 | [21] -0.0802 | [22] 0.0353 | [24] -0.0458

Source: the supplement of paper PMC6089552
